According to patent US10344301, “Mutants of the bacteriophage lambda integrase” (AGENCY FOR SCIENCE, TECHNOLOGY AND RESEARCH):

T1: I43F C2 integrase (Bacteriophage lambda, UniProt P03700 SEQ:1-356, I43F)
T1 sequence: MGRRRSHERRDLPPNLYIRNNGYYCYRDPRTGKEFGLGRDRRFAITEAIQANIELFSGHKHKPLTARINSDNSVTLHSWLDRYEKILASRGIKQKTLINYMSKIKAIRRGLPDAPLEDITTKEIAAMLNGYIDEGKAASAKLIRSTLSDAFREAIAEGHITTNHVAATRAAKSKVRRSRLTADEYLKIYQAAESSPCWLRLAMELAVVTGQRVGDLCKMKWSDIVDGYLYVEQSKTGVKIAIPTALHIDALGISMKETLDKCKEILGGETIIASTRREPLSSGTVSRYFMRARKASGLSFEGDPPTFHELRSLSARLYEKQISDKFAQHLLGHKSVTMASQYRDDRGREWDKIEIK


Molecular target: T1, I43F C2 integrase
Test: IVT; E319G removed from C3
Details: tags: PURExpress IVT

| Binder | binding signal |
| --- | --- |
| attH ; attPH (dsDNA ; dsDNA) DNA 1: CTGCTTTCTTATACCAAGTGG DNA 2: CCACTTGGTATAAGAAAGCAG DNA 3: CAGCTTTCTTATACCAAGTTG DNA 4: CAACTTGGTATAAGAAAGCTG | ~3 fold reduced vs C3 |
| attH4X ; attP4X (dsDNA ; dsDNA) DNA 1: ACGCTTTATTTCATTAAGTTG DNA 2: CAACTTAATGAAATAAAGCGT DNA 3: CAGCTTTATTTCATTAAGTTG DNA 4: CAACTTAATGAAATAAAGCTG | ~3 fold reduced vs C3 |
| attB ; attP (dsDNA ; dsDNA) DNA 1: CTGCTTTTTTATACTAACTTG DNA 2: CAAGTTAGTATAAAAAAGCAG DNA 3: CAGCTTTTTTATACTAAGTTG DNA 4: CAACTTAGTATAAAAAAGCTG | ~3 fold reduced vs C3 |
